Active and inactive are the calls of the source. Rule for the calls: active = hit-call score of the fitted dose curve at least 0.9, where 1 is the maximum; inactive = score below 0.9.
What was measured:
[1] = APR_HepG2_P-H2AX_72hr: Apredica 72-hour HepG2 Assay for H2AX Phosphorylation (AID 2282916); settings: imaging, actives raise or lower the signal;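 note: phospho-histone H2A.x immunostain intensity per cell marking DNA damage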
Summary of the method: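 Following 72 hr treatment with 0.39–200 uM compound, HepG2 cells were formaldehyde-fixed, permeabilized and stained for phospho-H2A.x; signal was measured by high-content imaging and fitted bidirectionally against DMSO controls.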

[2] = APR_HepG2_MitoMembPot_72hr: Apredica 72-hour HepG2 Assay for Mitochondrial Membrane Potential (AID 2282917); settings: imaging, actives raise or lower the signal
Summary of the method: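 HepG2 cells exposed 72 h to compounds at 0.39–200 uM (0.5% v/v DMSO, duplicates); MitoTracker Red CMXRos 250 nM loaded 30 min before 3.7% formaldehyde fixation, imaged by HCS fluorescence. Bidirectional fit versus DMSO.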

[3] = APR_HepG2_MicrotubuleCSK_72hr: Apredica 72-hour HepG2 Assay for Microtubule CSK Stabilty (AID 2282919); settings: HepG2 microtubule cytoskeleton, high-content imaging, actives raise or lower the signal
Summary of the method: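 HepG2 human liver cells were dosed for 72 h at ten concentrations from 0.39 to 200 uM in duplicate (0.5% v/v DMSO final). Fixed, permeabilized cells were immunostained for alpha-tubulin (Cy5) with a Hoechst counterstain and imaged at 20x.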

[4] = APR_HepG2_P-H2AX_24hr: Apredica 24-hour HepG2 Assay for H2AX Phosphorylation (AID 2282920); settings: high-content imaging, actives raise or lower the signal
Summary of the method: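 HepG2 human liver cells were exposed for 24 hr to compounds at 0.39–200 uM in duplicate, with 0.5% v/v DMSO final. Fixed cells were immunostained for phospho-histone H2A.x plus Hoechst 33342, imaged by HCS fluorescence, and fitted bidirectionally against DMSO.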

[5] = APR_HepG2_StressKinase_72hr: Apredica 72-hour HepG2 Assay for Stress Kinase (AID 2282921); settings: HepG2 stress kinase (phospho-c-Jun) imaging, actives raise or lower the signal
Summary of the method: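 Fluorescence intensity of Cy3-tagged anti-phospho-c-Jun antibody, quantified per cell from Hoechst-defined nuclei across six images per well, served as the read-out following 72 h exposure (0.39–200 uM, 0.5% v/v DMSO).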

[6] = APR_HepG2_StressKinase_24hr: Apredica 24-hour HepG2 Assay for Stress Kinase (AID 2282922); settings: HepG2 stress kinase (phospho-c-Jun) imaging, actives raise or lower the signal
Summary of the method: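 HepG2 cells exposed 24 hr to compound at 0.39–200 uM (10 concentrations, duplicate), 0.5% v/v DMSO final. Fixed in 3.7% formaldehyde, permeabilized with Triton X-100, immunolabeled for phospho-c-Jun with Hoechst 33342; HCS fluorescence imaging, bidirectional fit versus DMSO.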

[7] = APR_HepG2_p53Act_72hr: Apredica 72-hour HepG2 Assay for p53 Activation (AID 2282923); settings: high-content imaging, actives raise or lower the signal;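 note: average cellular p53 protein immunofluorescence intensity in HepG2 cells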
Summary of the method: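 HepG2 monolayers receive test compounds in duplicate at ten concentrations (0.39 through 200 uM) for 72 hr. They are then formaldehyde-fixed, antibody-labelled for p53, Hoechst-stained and imaged, with activity fitted bidirectionally versus DMSO.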

[8] = APR_HepG2_MitoMass_72hr: Apredica 72-hour HepG2 Assay for Mitochondrial Mass (AID 2282924); settings: high-content imaging, actives raise or lower the signal;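 note: MitoTracker Red CMXRos stain intensity per cell imaged as mitochondrial mass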
Summary of the method: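 HepG2 cells were exposed for 72 hr to compounds at 0.39–200 uM (ten concentrations, duplicate, 0.5% v/v DMSO final). Live cells were stained with 250 nM MitoTracker Red CMXRos for 30 min, then fixed in 3.7% formaldehyde and imaged by HCS fluorescence.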

[9] = APR_HepG2_NuclearSize_72hr: Apredica 72-hour HepG2 Assay for Nuclear Size (AID 2282925); settings: high-content imaging, actives raise or lower the signal
Summary of the method: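 HepG2 cells were exposed to compounds at ten concentrations from 0.39 to 200 uM (duplicate, 0.5% DMSO final) for 72 hr. After fixation in 3.7% formaldehyde, nuclei were stained with Hoechst 33342 (2 ug/mL) and imaged at 20x.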

Row | SMILES | outcome [1] | outcome [2] | outcome [3] | outcome [4] | outcome [5] | outcome [6] | outcome [7] | outcome [8] | outcome [9] | AC50 [1] | AC50 [3] | AC50 [5] | AC50 [7] | AC50 [2] | AC50 [6] | AC50 [9] | AC50 [4]
1 | CCCCCCCCN(C)CCCCCCCC | inactive | inactive | inactive | inactive | inactive | inactive | inactive | inactive | inactive |  |  |  |  |  |  |  | 
2 | CCCCOC(=O)CC(CC(=O)OCCCC)(OC(C)=O)C(=O)OCCCC |  | inactive |  | inactive |  | inactive |  | inactive | inactive | 56.2 µM (active) | 43.6 µM (active) | 56.4 µM (active) | 57.9 µM (active) |  |  |  | 
3 | O=C(O)Cc1cc(I)c(Oc2ccc(O)c(I)c2)c(I)c1 | inactive | inactive | inactive |  | inactive | inactive | inactive | inactive | inactive |  |  |  |  |  |  |  | 
4 | CCN(Cc1cccnc1)C(=O)c1cccc(Cl)c1[C@]1(C)C(=O)N(Cc2ccc(OC)cc2OC)c2ccc(Cl)cc21 |  | inactive | inactive |  | inactive | inactive |  | inactive | inactive | 20.3 µM (active) |  |  | 29.4 µM (active) |  |  |  | 
5 | CCCCCCCCOC(=O)c1cc(O)c(O)c(O)c1 |  |  | inactive |  | inactive |  |  | inactive | inactive | 5.88 µM (active) |  |  | 4.98 µM (active) | 23.8 µM (active) | 52.1 µM (active) |  | 
6 | O=C1CCC(C2CCCCC2)CC1 | inactive | inactive | inactive | inactive | inactive | inactive | inactive | inactive | inactive |  |  |  |  |  |  |  | 
7 | NC(=O)c1nc(-c2cccc(-c3cc(F)ccc3OCC(F)(F)C(F)(F)F)c2)n[nH]1 |  | inactive | inactive | inactive |  | inactive | inactive | inactive |  | 111 µM (active) |  | 93.4 µM (active) |  |  |  | 100 µM (active) | 
8 | CC1(C)NC(=O)N(c2ccc([N+](=O)[O-])c(C(F)(F)F)c2)C1=O | inactive | inactive | inactive | inactive | inactive | inactive | inactive | inactive | inactive |  |  |  |  |  |  |  | 
9 | COCC(C)OCC(C)OCC(C)O (stereo unspecified) | inactive | inactive | inactive |  | inactive | inactive | inactive | inactive | inactive |  |  |  |  |  |  |  | 
10 | O=c1ccc2ccccc2o1 | inactive |  | inactive |  | inactive | inactive | inactive | inactive | inactive |  |  |  |  | 100 µM (active) |  |  | 
11 | O=C1O[C@H]([C@@H](O)CO)C(O)=C1O |  | inactive | inactive | inactive | inactive | inactive |  | inactive |  | 11.2 µM (active) |  |  | 10.5 µM (active) |  |  | 11.1 µM (active) | 
12 | CN(C[C@@H](CC[N+]12CCC(C3CCCCC3)(CC1)CC2)c1ccc(Cl)c(Cl)c1)C(=O)c1cc(C(F)(F)F)cc(C(F)(F)F)c1 |  |  |  |  | inactive | inactive |  | inactive | inactive | 31.8 µM (active) | 28.4 µM (active) |  | 26.7 µM (active) | 47.8 µM (active) |  |  | 
13 | CN(C)C(=O)C1(N2CCCCC2)CCN(CC[C@@]2(c3ccc(Cl)c(Cl)c3)CN(C(=O)c3ccccc3)CCO2)CC1 |  | inactive | inactive |  | inactive | inactive |  | inactive |  | 12.3 µM (active) |  |  | 20.2 µM (active) |  |  | 6.79 µM (active) | 19.6 µM (active)
14 | Oc1ccccc1 | inactive | inactive | inactive |  | inactive | inactive | inactive | inactive | inactive |  |  |  |  |  |  |  | 
15 | COc1cccc([C@H](O)C2CCN(CCc3ccc(F)cc3)CC2)c1OC | inactive | inactive |  | inactive | inactive | inactive | inactive | inactive | inactive |  | 103 µM (active) |  |  |  |  |  | 
16 | CCCOC(=O)c1cc(O)c(O)c(O)c1 | inactive | inactive | inactive | inactive | inactive | inactive |  | inactive | inactive |  |  |  | 38.8 µM (active) |  |  |  | 
17 | Cc1cc2c(cc1C(F)(F)F)N(C(=O)Nc1ccc(Oc3cccnc3C)nc1)CC2 |  | inactive |  |  |  |  |  | inactive | inactive | 22.2 µM (active) | 38.4 µM (active) | 20.1 µM (active) | 27.8 µM (active) |  | 26.2 µM (active) |  | 43 µM (active)
18 | CC[C@@H]1C[C@H](N(Cc2cc(C(F)(F)F)cc(C(F)(F)F)c2)C(C)=O)c2cc(C(F)(F)F)ccc2N1C(=O)OC(C)C | inactive | inactive | inactive |  | inactive | inactive | inactive | inactive | inactive |  |  |  |  |  |  |  | 
19 | Clc1cc(Cl)c2c(c1)N=C1CCCCCN1C2 | inactive | inactive | inactive |  | inactive | inactive | inactive | inactive | inactive |  |  |  |  |  |  |  | 
20 | O=C=NCCCCCCN=C=O | inactive | inactive | inactive | inactive | inactive | inactive | inactive | inactive | inactive |  |  |  |  |  |  |  | 
